Reference: PubChem BioAssay (EPA / NIEHS)
Results filed as inconclusive are left out. The source made the active and inactive calls. How the source made its calls: active means hit-call score of the fitted dose curve at least 0.9, where 1 is the maximum; inconclusive means response in the unintended direction; inactive means score below 0.9.

Legend:
[1] = Tanguay_ZF_120hpf_CFIN_legacy: (Legacy) Oregon State University Tanguay Lab 120 Hour Post-fertilization zebrafish Assay for Caudal Fin Malformation (AID 2283649)
How it was run: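 Binary brightfield scoring of caudal fin defects at 120 hpf after static, light-shielded exposure at 28C from 6 hpf. Tropical 5D embryos, chorion removed with pronase at 4 hpf, final DMSO 0.64%.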

[2] = Tanguay_ZF_120hpf_PIG_legacy: (Legacy) Oregon State University Tanguay Lab 120 Hour Post-fertilization zebrafish Assay for Pigmentation Malformation (AID 2283650)
How it was run: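 Tropical 5D wild-type zebrafish embryos, dechorionated with pronase at 4 hpf, were exposed singly from 6 hpf to 120 hpf statically at 28C in sealed, dark plates with 0.64% DMSO; pigmentation scored present/absent by brightfield microscopy, fitted against DMSO.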

[3] = Tanguay_ZF_120hpf_CIRC_legacy: (Legacy) Oregon State University Tanguay Lab 120 Hour Post-fertilization zebrafish Assay for Circulatory Malformation (AID 2283651)
How it was run: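 Read-out: presence or absence of circulatory malformation at 120 hpf, scored by brightfield microscopy, fitted in the gain-of-signal direction against DMSO baseline. Wild-type 5D larvae were exposed from 6 hpf after enzymatic chorion removal.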

[4] = Tanguay_ZF_120hpf_SWIM_legacy: (Legacy) Oregon State University Tanguay Lab 120 Hour Post-fertilization zebrafish Assay for Swim Bladder Malformation (AID 2283654);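 further: swim bladder malformation in each larva scored yes or no under brightfield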
How it was run: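 Dechorionated Tropical 5D wild-type embryos, placed singly from 6 hpf, were statically exposed at 28C to 120 hpf with 0.64% DMSO final; swim bladder malformation was scored present/absent by brightfield microscopy, gain of signal relative to DMSO controls.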

[5] = Tanguay_ZF_120hpf_TRUN_legacy: (Legacy) Oregon State University Tanguay Lab 120 Hour Post-fertilization zebrafish Assay for Truncated Body (AID 2283655)
How it was run: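 Binary presence/absence of truncated body is recorded at 120 hpf by brightfield, with non-mortality endpoints skipped after death. Exposure is static from 6 hpf in sealed dark plates at 28C, using dechorionated wild-type zebrafish, 0.64% DMSO.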

[6] = Tanguay_ZF_120hpf_NC_legacy: (Legacy) Oregon State University Tanguay Lab 120 Hour Post-fertilization zebrafish Assay for Notochord and Tail Malformation (AID 2283656)
How it was run: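 Dechorionated Tropical 5D wild-type zebrafish embryos, one per well from 6 hpf, statically exposed to 120 hpf at 28C in 0.64% DMSO final. Notochord distortion scored present/absent by brightfield; dead embryos excluded.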

[7] = Tanguay_ZF_120hpf_TR_legacy: (Legacy) Oregon State University Tanguay Lab 120 Hour Post-fertilization zebrafish Assay for Touch Response (AID 2283667)
How it was run: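 Tropical 5D wild-type zebrafish embryos were exposed statically in sealed, foil-covered plates at 28C until 120 hpf, with 0.64% (vol/vol) final DMSO. Touch response was scored as present or absent; embryos that died were not scored.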

[8] = Tanguay_ZF_120hpf_ActivityScore_legacy: (Legacy) Oregon State University Tanguay Lab 120 Hour Post-fertilization zebrafish Assay Score for Activity (AID 2283742)
How it was run: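 Tropical 5D wild-type zebrafish embryos, dechorionated with pronase at 4 hpf, were exposed singly from 6 hpf to 120 hpf statically at 28C in 0.64% DMSO. Malformations and mortality were scored as binary by brightfield, with the activity score combining 18 morphology components.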

[9] = STM_H9_OrnCyssISnorm_ratio: Stemina devTOX quickPredict H9 human embryonic stem cell (hESC)-based Assay for Ornithine (ORN):Cystine (CYSS) Ratio (AID 2283714)
How it was run: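 Undifferentiated H9 hESCs were exposed to compound for 72h with media and chemical replaced every 24h. Final 24-h conditioned media were deproteinized and analysed by UPLC-HRMS. ORN and CYSS peak areas were normalized to C13 internal standards and the ratio taken versus 0.1% DMSO.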

[10] = biological target: zebrafish Estrogen Receptor (ESR1), esr1 (gene 259252) (UniProt P57717); assay: ATG_zfER1_XSP1: Attagene TRANS-FACTORIAL Multi-Species (XSP1) HepG2 Assay for zebrafish Estrogen Receptor (ESR1) (AID 2283772)
How it was run: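 Trans-activation readout: transfected zebrafish ER-Gal4 drives a UAS reporter in human HepG2 liver cells. After 24 h compound exposure (medium containing 3 nM 6-alpha-fluorotestosterone), induced reporter transcripts were quantified by RT-PCR with capillary electrophoresis, relative to DMSO.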

[11] = tested on: zebrafish Estrogen Receptor (ESR2B), gene 317733; assay: ATG_zfER2b_XSP1: Attagene TRANS-FACTORIAL Multi-Species (XSP1) HepG2 Assay for zebrafish Estrogen Receptor (ESR2B) (AID 2283773)
How it was run: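 HepG2 cells transiently transfected with multiple GAL4-UAS reporter units expressing chimeric zebrafish ER2b-Gal4; 24 h chemical exposure with 3 nM 6-alpha-fluorotestosterone present. Reporter mRNA measured by RT-PCR and capillary electrophoresis; gain of signal fitted versus DMSO.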

[12] = tested on: frog Estrogen Receptor (ESR2), gene 100174814; assay: ATG_frER2_XSP1: Attagene TRANS-FACTORIAL Multi-Species (XSP1) HepG2 Assay for frog Estrogen Receptor (ESR2) (AID 2283774)
How it was run: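 HepG2 cells transiently transfected with GAL4-UAS multiplexed reporter units expressing chimeric NR-Gal4 proteins; reporter mRNA measured 24 h after dosing by RT-PCR, FAM labeling, HpaI digestion and capillary electrophoresis. Gain-of-signal relative to DMSO; 3 nM 6-alpha-fluorotestosterone present.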

[13] = tested on: frog Estrogen Receptor (ESR1), gene 398734; assay: ATG_frER1_XSP1: Attagene TRANS-FACTORIAL Multi-Species (XSP1) HepG2 Assay for frog Estrogen Receptor (ESR1) (AID 2283777)
How it was run: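 Read-out: fluorescent reporter mRNA via RT-PCR, HpaI digestion and capillary electrophoresis, after 24 h chemical exposure of transiently transfected human HepG2 cells expressing exogenous NR-Gal4 chimeras. DMSO served as baseline for positive-direction fitting.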

[14] = tested on: zebrafish Estrogen Receptor (ESR2A), gene 317734; assay: ATG_zfER2a_XSP1: Attagene TRANS-FACTORIAL Multi-Species (XSP1) HepG2 Assay for zebrafish Estrogen Receptor (ESR2A) (AID 2283778)
How it was run: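 HepG2 cells transiently transfected with multiplexed GAL4-UAS reporter units and chimeric NR-GAL4 receptors; 24 h compound exposure with 3 nM 6-alpha-fluorotestosterone present. Reporter mRNA quantified by RT-PCR and capillary electrophoresis, gain-of-signal fitted relative to DMSO.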

Chain of zebrafish Estrogen Receptor (ESR1), esr1 (gene 259252) (P57717 whole entry, looked up, the tested form may be a part): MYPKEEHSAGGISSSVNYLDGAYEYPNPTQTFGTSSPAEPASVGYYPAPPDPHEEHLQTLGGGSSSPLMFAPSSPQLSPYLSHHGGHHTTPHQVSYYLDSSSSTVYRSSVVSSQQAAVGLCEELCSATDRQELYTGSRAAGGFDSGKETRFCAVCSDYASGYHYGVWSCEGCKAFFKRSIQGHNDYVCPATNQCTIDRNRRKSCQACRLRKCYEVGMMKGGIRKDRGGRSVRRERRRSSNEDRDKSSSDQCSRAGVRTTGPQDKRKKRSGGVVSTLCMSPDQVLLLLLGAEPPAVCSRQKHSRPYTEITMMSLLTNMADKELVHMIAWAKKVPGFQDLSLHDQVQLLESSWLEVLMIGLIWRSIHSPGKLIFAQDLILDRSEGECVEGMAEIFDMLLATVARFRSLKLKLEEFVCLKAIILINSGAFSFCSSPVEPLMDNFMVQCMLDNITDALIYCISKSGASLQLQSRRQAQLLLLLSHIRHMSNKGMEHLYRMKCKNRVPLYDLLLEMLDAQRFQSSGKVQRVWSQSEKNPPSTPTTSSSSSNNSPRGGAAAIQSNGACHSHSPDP

O=C(O)c1ccc([N+](=O)[O-])cc1
outcome [1]: inactive
outcome [2]: inactive
outcome [3]: inactive
outcome [4]: inactive
outcome [5]: inactive
outcome [6]: inactive
outcome [7]: inactive
outcome [8]: inactive

CCN(CC)CCOC(=O)c1ccc(N)cc1
outcome [9]: inactive

CN(CCOc1ccc(CC2SC(=O)NC2=O)cc1)c1ccccn1 (stereo unspecified)
outcome [10]: inactive
AC50 [11]: 78.7 nM (active)
outcome [12]: inactive
AC50 [13]: 66.6 nM (active)
outcome [14]: inactive

CN(C)C(=N)N=C(N)N
outcome [10]: inactive
AC50 [11]: 100000 nM (active)
